Sampled rows, rich in hits. Any-hit rate of the full collection: about 4.1%.
TROY NFkB inh – TROY signaling inhibition | Q293 LMP1-TROYcd NF-kB luciferase reporter, 4 h | inhibition, % at 10 µM | actives 0.98% (n = 360,000);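 active means compounds whose plate-normalised and pattern-corrected inhibition of the luciferase reporter signal at the single screening dose is 50% or more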
Peg3 prom inh – inhibitors of Peg3 promoter | AID 588405 | inhibition, % at 20 µM | actives 1.7% (n = 360,000) | HeLa PEG-Prom luciferase reporter, luminescence, overnight;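 active means inhibition of at least 50% at 20 µM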
LMP1 NFkB inh – reduces LMP1-driven NF-kappaB luciferase signal; LMP1-induced NF-kappaB luciferase reporter cells, luminescence; inhibition, % at 12.5 µM; actives 0.69% (n = 350,000); AID 504558; in the data active means inhibition above about 41%;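 further: 0% = neutral control wells and 100% = reference inhibitor control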
TWEAK Fn14 block – inhibitors of TWEAK-Fn14 interaction signaling. TWEAK-stimulated Fn14 reporter cells, luciferase luminescence, 8 h. inhibition, % at 10 µM. actives 2% (n = 360,000); in the data active means inhibition above about 50%
Shn3 3UTR inh – reduces Shn3 3'UTR luciferase signal in osteoblasts; Clone20 osteoblast Shn3 3'UTR firefly luciferase, 24 h; inhibition, % at 12.5 µM; actives 0.52% (n = 360,000); AID 588674;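 active means mean inhibition of at least 75% with every replicate also reaching 75%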;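 further: 0% = median of neutral control wells and 100% = pilot-screen positive control compound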
TRPM1 prom inh – MITF TRPM1 promoter inhibition in SK-MEL-5 cells | SK-MEL-5 TRPM1 promoter luciferase, 24 h | inhibition, % at 12.5 µM | actives 0.83% (n = 330,000) | AID 488899;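 active means mean inhibition across replicates of 60% or more, whatever share of single replicates reaches that level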
* marks the source's active call; other numbers are inactive results; ? = inconclusive; · = no result given; ! = not confirmed by another sample.

SMILES	TROY NFkB inh	Peg3 prom inh	LMP1 NFkB inh	TWEAK Fn14 block	Shn3 3UTR inh	TRPM1 prom inh
Cc1cc(N2CCOCC2)n2ncc(-c3ccccc3)c2n1	75.1*	-41.3	4.0	86.2*	-6.2	6.5
CC(=O)c1cccc2c(O)c(C3=Nc4ccccc4C3=O)[nH]c12	53.6*	-212.0	-35.6	10.7	-73.1	39.6
O=C(OCc1ccc(Br)cc1)c1cc([N+](=O)[O-])ccc1N1CCOCC1	-23.0	0.5	15.6	0.2	-30.5	·
CCOC(=O)c1cccc(NC(=O)/C=C/c2cccc([N+](=O)[O-])c2)c1	21.8	-16.1	9.7	-13.7	3.3	-16.4
Cc1[nH]c2ccccc2c1C(C#N)(C#N)C1C(=O)c2ccccc2C1=O	52.8*	38.6	4.5	97.2*	15.5	39.0
CC(C)OCC(O)CN1CCN(CCN2C(=O)c3cccc4cccc(c34)C2=O)CC1 (stereo unspecified)	-18.9	10.5	-10.2	-15.2	3.6	-5.3
Cc1cccc(C#CC2=CC(=O)CC(C)(C)C2)c1	-45.4	-13.7	-15.9	-7.3	-47.8	·
CN(C)CC(CCC(CN(C)C)C(=O)c1ccccc1)C(=O)c1ccccc1 (stereo unspecified)	56.5*	109.2*	83.7*	98.0*	97.7*	96.9*
CC1=C(C)/C(=N\OS(=O)(=O)c2ccc(C)cc2)C=CC1=O	-17.3	106.1*	-5.8	92.6*	94.8*	47.9
COc1ccc([C@H]2C[C@H](n3cc(COC(=O)c4ccccc4)nn3)[C@@H](O)CN2CC2CCCCC2)cc1	-9.7	-18.7	5.5	-3.7	-6.3	·
Cc1cccc2c(N=NC(=O)C(C)n3cnc4ccccc4c3=O)c(O)[nH]c12 (stereo unspecified)	16.0	8.3	-0.9	-13.6	15.9	14.4
Cc1cc(C(=O)NCc2ccccc2Cl)n(-c2ccccc2)n1	-13.8	-0.4	-4.1	-1.4	4.6	-5.1
Cc1cc(N2CCC(C)CC2)n2nc(C)c(-c3ccccc3)c2n1	-12.5	-19.6	-2.4	-9.7	-23.8	-1.9
O=C(CCOc1ccccc1)Nc1ccc(Cl)c(S(=O)(=O)N2CCOCC2)c1	5.6	15.5	1.9	-5.8	-7.0	0.0
C=CC[C@H](CC(=O)N(CCO)Cc1ccccc1)C(=O)N[C@@H](COC(=O)[C@@H](CC=C)CC(=O)OC(C)(C)C)Cc1c[nH]c2ccccc12	-0.4	28.6	1.6	35.5	3.4	7.8
C=CCNC(=O)/C(C#N)=C/c1c(C)nn(-c2ccc(Cl)cc2)c1Cl	-0.4	6.2	-6.9	50.7*	2.5	2.7
Cc1ccc(SC[C@H](C)CN2CCC(NC(=O)OCc3ccccc3)CCC2=O)cc1 (stereo partly specified)	15.2	·	·	0.4	·	·
O=C(CSc1nnc(-c2c[nH]c3ccccc23)o1)N1c2ccccc2CCc2ccccc21	38.6	34.1	6.9	63.2*	29.1	16.4
Cc1cccc2c1-c1sc(C(=O)NCCCN3CCC(C)CC3)cc1CO2	-58.2	74.7*	-17.1	-17.5	-13.1	1.5
Cc1ccc(C(=O)NCC(=O)OCC(=O)c2cc(C)n(Cc3ccco3)c2C)cc1	-20.5	-11.1	-1.7	-26.5	-5.8	-5.9
CC(C)(C)NC(=O)C1c2ccccc2OCC(=O)N1Cc1cccnc1 (stereo unspecified)	-2.8	·	·	-14.3	·	·
Cc1ccc(-c2cc3onc(-c4ccccc4)c3c(=O)n2C)cc1	88.6*	-4.5	38.1	102.0*	-18.5	96.7*
C=CCNC(=O)CC(C)C(CCCCC)C(=O)O (stereo unspecified)	7.4	-1.3	-0.3	9.8	-25.8	2.6
CCOC(=O)C1=CCN(S(=O)(=O)c2ccccc2F)C1c1ccccc1 (stereo unspecified)	-6.0	3.9	·	2.9	-2.5	·
CCc1cc(=O)oc2c(CNCc3ccccc3F)c(O)c(Cl)cc12	1.2	-1.2	7.5	11.4	-24.5	0.7
SMILES	TROY NFkB inh	Peg3 prom inh	LMP1 NFkB inh	TWEAK Fn14 block	Shn3 3UTR inh	TRPM1 prom inh
Cc1sc2ncnc(N3CCC(C(=O)N(C)CC(=O)Nc4cccc(F)c4)CC3)c2c1C	41.2	33.9	28.9	65.0*	46.9	·
COC1=CC(=O)C(O)=C(CCCCCCC/C=C/CCCCCCCC2=C(O)C(=O)C=C(OC)C2=O)C1=O	61.5*	18.3	9.7	85.0*	1.6	6.8
COc1ccc(OCC(O)Cn2c(=N)n(CCN3CCCCC3)c3ccccc32)cc1 (stereo unspecified)	0.0	15.6	-13.8	-24.5	56.3	-14.3
CC(/C=C1\SC(=O)N(CCCC(=O)O)C1=O)=C\c1ccccc1	87.0*	80.3*	71.8*	104.2*	?	85.3*
O=C(CN1C(=O)NC2NC(=O)NC21)N/N=C/c1ccc(F)cc1 (stereo unspecified)	-6.7	4.9	-2.7	-12.9	-2.3	-6.3
O=C(COC(=O)c1ccc[nH]c1=O)Nc1ccc(N2CCCCC2)cc1	56.0*	29.4	46.0*	87.5*	78.6	77.6*
Cc1cccc(N2CCN(C(=O)c3ccc(S(=O)(=O)N(C)c4ccccc4)cc3)CC2)c1C	29.5	34.8	8.0	60.8*	15.7	18.1
Cc1cccc(-c2ccc3ncnc(NCc4cccnc4)c3c2)c1	2.6	4.7	-9.4	12.8	22.9	11.5
Cc1ccccc1NC(=O)COC(=O)c1ccc(S(C)(=O)=O)c([N+](=O)[O-])c1	1.1	89.2*	6.0	33.2	-0.1	18.5

Bioassay records from PubChem.
